This note sets out measurements from PubChem BioAssay AID1851 (National Center for Advancing Translational Sciences (NCATS), 2009).

“And” between values parts separate entries of the source, which are not always exact repeats. Equal values may be shown once. In all, about 16,000 compounds went through this assay and about 5,700 (36%) were called active. Roughly 24% stayed inconclusive and do not appear here. This is one part of the list. Unmarked numbers belong to inactive results. Calls follow the shape of the dose curve; as a rule, active = well fitted curve in the direction sought with a large enough effect; inconclusive = small, poorly fitted or top-dose-only effect, or effect the other way; inactive = no such curve, though single readings can be large or run the other way.

As a reminder, the AC50 is the concentration at which the activity in the assay is half-maximal.
% is scaled to controls: 0 for no effect and ±100 for the full control effect.

Cytochrome P450 1A2 (Homo sapiens), sequence (P05177 whole entry, looked up): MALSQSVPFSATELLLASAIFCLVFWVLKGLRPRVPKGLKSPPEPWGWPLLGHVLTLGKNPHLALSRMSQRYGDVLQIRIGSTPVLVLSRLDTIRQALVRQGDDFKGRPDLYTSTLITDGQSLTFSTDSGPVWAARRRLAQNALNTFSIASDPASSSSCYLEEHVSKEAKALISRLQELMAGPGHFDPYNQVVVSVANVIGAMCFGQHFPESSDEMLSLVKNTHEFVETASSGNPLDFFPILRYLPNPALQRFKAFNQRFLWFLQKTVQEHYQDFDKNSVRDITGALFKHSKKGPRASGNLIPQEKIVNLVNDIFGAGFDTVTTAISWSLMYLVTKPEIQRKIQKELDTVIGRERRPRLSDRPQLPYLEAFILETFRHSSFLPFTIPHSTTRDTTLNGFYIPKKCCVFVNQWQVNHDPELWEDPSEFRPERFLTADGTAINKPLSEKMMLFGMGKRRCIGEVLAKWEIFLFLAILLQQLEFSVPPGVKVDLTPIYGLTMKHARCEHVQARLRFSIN

The assay has as its target Cytochrome P450 1A2 (Homo sapiens) (UniProt P05177). Kind of assay: Cytochrome panel assay with activity outcomes. The conditions noted are these: recombinant CYP, pro-luciferin dealkylation, luminescence, p450-cyp1a2; series mostly up to 57.1 µM.
For the compound `CC1CCN(CC[C@@H]2CCCN2S(=O)(=O)c2cccc(O)c2)CC1`, the AC50 entry is “inactive”.

As for `c1ccc(C2=NN[C@@H]3c4ccccc4-c4ccccc4N3C2)cc1`, the AC50 was 0.2 µM (active).

Take `Cc1ccccc1NC(=O)CN1CCC(n2nnc3ccccc32)CC1`: the AC50 result was “inactive”.

As for `CC(C)(CC(=O)Nc1ccccc1)C(=O)O`, the activity, negative = inhibition was -15.9% [at 11.4 µM].

Take `C/C(=N\Nc1nnc(-c2ccccc2)c(-c2ccccc2)n1)c1cccc([N+](=O)[O-])c1`: the AC50 is 3.55 µM (active).

Turning to `Cc1nn(C(=O)c2cccnc2)c(C)c1Sc1ccc(Br)cc1`, the AC50 was 7.08 µM (active).

For the compound `O=C1[C@H]2[C@H]3[C@H](O)[C@H](O)C/C(=N/OC[C@@H](O)COCc4ccco4)[C@@H]3CC[C@@H]2C(=O)N1Cc1ccccc1`, the activity, negative = inhibition is 11.1% [at 11.4 µM].

As for `O=C(O)c1ccccc1C(=O)Nc1ccc(S(=O)(=O)Nc2nccs2)cc1`, the AC50 result is “inactive”.

Regarding `COc1ccc2cc(C)c3nnc(SCC(=O)Nc4nc(-c5ccccc5)cs4)n3c2c1`, the AC50 entry is “inactive”.

As for `CCn1c(SCC(=O)Nc2nc3ccc(C)cc3s2)nc2c(c1=O)SC(C)C2` (stereo not drawn), the AC50 is 1.58 µM (active).

With `CCC(=O)Nc1cccc(-c2nnc(-c3cccc(NC(=O)CC)c3)o2)c1`, the AC50 entry was “inactive”.

With `CCN(CC)C(=O)c1cc2cc([N+](=O)[O-])ccc2s1`, the AC50 is 2 µM (active).

Consider `COC(=O)N1CCC2(CC1)CCN(c1ccccn1)CC2`, for which the AC50 entry is “inactive”.

For the compound `CC(C)=NO[C@@H](C)c1cn([C@H](CO)Cc2ccccc2)nn1`, the activity, negative = inhibition was -7.23% [at 11.4 µM] and -1.97% [at 11.4 µM].

As to `COC(=O)c1cc(C#N)c(NCc2ccc(Cl)cc2Cl)nc1C`, the AC50 entry was “inactive”.

Regarding `N=C(N)[C@H](N=Nc1ccccc1)C(N)=O`, the half-maximal activity concentration (AC50) was 0.794 µM (active).

On to `C(/C=C\c1ccccc1)=Nc1ccc2c(c1)Cc1ccccc1-2`, for which the AC50 is 0.398 µM (active).

For `Cn1cnnc1SCC(=O)n1c2ccccc2c2ccccc21`, the AC50 is 0.0501 µM (active).

Consider `CN(C)C(=O)c1ccc(-c2cncnc2NCCN2CCOCC2)cc1`, for which the AC50 result is “inactive”.

For `CC(C)CN1CCC2(CC1)CCN(C(=O)c1csnn1)CC2`, the AC50 entry was “inactive”.

`C/C(CCN1CCc2nc(-c3ccccc3)c(-c3ccccc3)cc2C1)=N\O[C@@H](C)CN1CCCc2nc(C)c(C)cc21`: the activity, negative = inhibition is -2.64% [at 11.4 µM].

With `N#CCCn1c(=O)c(-c2cc(F)cc(F)c2)nc2cnc(OCc3ccccc3)nc21`, the AC50 is 6.31 µM (active).

In the case of `CC(C)(C)NC(=O)C(=O)NNC(=O)c1ccccc1`, the AC50 entry is “inactive”.

On to `COc1ccccc1CN1CCC2(CC1)CCN(S(C)(=O)=O)CC2`, for which the AC50 result was “inactive”.

Turning to `CN(C)CC/C=C1\c2ccccc2CSc2ccccc21`, the AC50 result was “inactive”.

For `CCN1C(=O)C2(SC(NC(C)=O)=NN2C(C)=O)c2cc(C)ccc21` (stereo not drawn), the AC50 result was “inactive”.

Consider `COc1ccc([N+](=O)[O-])cc1NC(=O)CC(C)c1ccccc1` (stereo not drawn), for which the AC50 is 5.01 µM (active).

For `O=C(c1ccco1)N1CCC[C@@]2(CCN(c3cccc(-c4ccccc4)c3)C2)C1`, the AC50 is 15.8 µM (active).

For `O=C(Nc1nc2ccccc2n1CCN1CCCCC1)C1CCCCC1`, the AC50 entry was “inactive”.

For the compound `COc1ccc(O[C@H]2C=C[C@@H](c3ccccc3)O[C@H]2COC(=O)CC/C(C)=N/O[C@@H]2O[C@H](COC(C)=O)[C@H](OC(C)=O)[C@H](OC(C)=O)[C@H]2OC(C)=O)cc1`, the activity, negative = inhibition is 7.86% [at 11.4 µM].

Turning to `CC(=O)NNC(=O)CCC(=O)Nc1ccccc1`, the AC50 entry was “inactive”.

Consider `COC(=O)N1CCC2(CCN(Cc3nccs3)CC2)CC1`, for which the AC50 result is “inactive”.

As to `COc1ccccc1-c1cc(NCc2cccnc2)ncn1`, the AC50 is 0.316 µM (active).

Turning to `C[C@]12CC[C@H]3c4ccc(O)cc4CC[C@@H]3[C@H]1C/C(=N/O)[C@H]2O`, the activity, negative = inhibition is -12.7% [at 11.4 µM].

Take `Cc1cnc(CNc2ccnc(-c3ccccc3Cl)n2)cn1`: the half-maximal activity concentration (AC50) is 12.6 µM (active).

As for `Cc1cccc(NC(=O)Cn2c(=O)n3nc(CCn4nc(C)cc4C)nc3c3ccccc32)c1`, the AC50 result was “inactive”.

`COc1ccc(CNC(=O)C2CC(c3cccc([N+](=O)[O-])c3)=NO2)cc1` (stereo not drawn): the AC50 was 15.8 µM (active).

Turning to `CCN(CC)S(=O)(=O)c1cc(C(=O)OC)ccc1Cl`, the AC50 is 22.4 µM (active).

In the case of `Cc1ncc([N+](=O)[O-])n1CCO`, the AC50 result was “inactive”.

Consider `COc1ccc(O[C@H]2C=C[C@@H](c3ccccc3)O[C@@H]2CO/N=C(\C)CCN2CCCCc3nc(C)c(C)cc32)cc1`, for which the activity, negative = inhibition is 0.173% [at 11.4 µM].

`O=C(N/N=C/C1C(c2ccccc2)C1(Cl)Cl)c1cccc(Br)c1` (stereo not drawn): the AC50 was 2 µM (active).

Turning to `CN(C)Cc1cc(O)c(O)c(CN(C)C)c1`, the activity, negative = inhibition is -8.6% [at 11.4 µM].

With `COc1ccc2[nH]cc(CCNc3ncncc3-c3ccccc3C(F)(F)F)c2c1`, the AC50 was 10 µM (active).

Regarding `CC(=O)NS(=O)(=O)c1ccc(N)cc1`, the AC50 entry is “inactive”.

As to `Cc1nc2cnc(Nc3ccccc3)nc2n(Cc2cccs2)c1=O`, the AC50 was 1.58 µM (active).

In the case of `Cc1noc(C)c1C(=O)N1CCC2(CCCN(C(=O)Nc3ccccc3)C2)CC1`, the AC50 is 12.6 µM (active).

As to `O=C(Cc1ccc(Br)cc1)OCC(=O)c1ccc2c(c1)OCCO2`, the AC50 was 12.6 µM (active).

For `NC(=O)CCCC1=NS(=O)(=O)c2ccccc2N1`, the AC50 entry is “inactive”.

For the compound `O=C(NCc1cn(-c2ccccc2)nc1-c1ccccc1)c1cc([N+](=O)[O-])cc([N+](=O)[O-])c1`, the AC50 result is “inactive”.

On to `COc1ccc(-c2cc(C3CCN(c4cc(Cl)nc(N)n4)CC3)[nH]n2)cc1`, for which the AC50 is 15.8 µM (active).

Take `COc1ccccc1-c1nccc(NCc2cccnc2)n1`: the AC50 was 0.2 µM (active).

Consider `O=C(NCc1cccnc1)/C(=C/c1ccc(-c2cccc(Cl)c2)o1)S(=O)(=O)c1ccccc1`, for which the AC50 is 25.1 µM (active).

For the compound `CC(C)CN(C)c1nc(N)c(C(=O)N=C(N)N)nc1Cl`, the AC50 was 0.794 µM (active).

In the case of `CCOC(=O)CCN1C(=O)[C@H]2[C@H]3[C@H](O)[C@H](O)C/C(=N/OCC(C)C)[C@H]3CC[C@@H]2C1=O`, the activity, negative = inhibition is -11.8% [at 11.4 µM].

Take `C[C@@H]1C[C@H]2[C@H]3C[C@@H](F)C4=CC(=O)C=C[C@]4(C)[C@@]3(Cl)[C@@H](O)C[C@@]2(C)[C@@H]1C(=O)COC(=O)C(C)(C)C`: the activity, negative = inhibition was -13.4% [at 25.6 µM].

For `CO[C@]1(NC(=O)CSCC#N)C(=O)N2C(C(=O)O)=C(CSc3nnnn3C)CS[C@H]21`, the AC50 entry is “inactive”.

Consider `N#Cc1ccc(CN2CCC3(CC2)CCN(C(=O)c2ccncc2)CC3)cc1`, for which the AC50 result was “inactive”.

Take `COCCNc1nc(SCc2ccccc2)nc2sc3c(c12)CCC3`: the AC50 is 1 µM (active).

Regarding `CC(C)=CCc1c2c(c3occ(-c4ccc(O)c(O)c4)c(=O)c3c1O)C=CC(C)(C)O2`, the activity, negative = inhibition is -3.01% [at 2.29 µM].

Regarding `OC[C@@H](O)CNc1ncnc2ccccc12`, the activity, negative = inhibition is -18.7% [at 11.4 µM].

For the compound `COc1cc(/C=C(\C#N)c2nc3c(s2)CC(C)CC3)ccc1O` (stereo not drawn), the AC50 was 1.12 µM (active).

`c1cnc2ccc(C(c3nnnn3C3CCCC3)N3CCN4CCCC4C3)cc2c1` (stereo not drawn): the AC50 entry is “inactive”.

As to `CC(C)NC(=O)CC(=O)N/N=C/c1ccc(F)cc1`, the AC50 is 15.8 µM (active).

For the compound `COc1ccc2cc3cc(C(=O)NCCN4CCN(c5ccccc5F)CC4)oc3nc2c1`, the concentration at half-maximal activity (AC50) is 15.8 µM (active).

As to `Cc1ccccc1S(=O)(=O)O[C@@H]1NS(=O)(=O)c2ccccc21`, the activity, negative = inhibition was 13.5% [at 2.29 µM].

With `CCOc1ccc(NC(=O)N2CCC(C(N)=O)(N3CCCCC3)CC2)cc1`, the AC50 result is “inactive”.

`COC(=O)CNC(=O)CCCCC(=O)NCC(=O)OC`: the AC50 entry is “inactive”.

Turning to `CC(=O)c1c(N2CCC(C(N)=O)CC2)nc(=S)n(-c2ccccc2)c1C`, the AC50 result was “inactive”.

Take `CC12CCC(C(=O)Nc3ncc([N+](=O)[O-])s3)(OC1=O)C2(C)C` (stereo not drawn): the AC50 entry was “inactive”.

As for `CCC1(C)Nc2ccccc2C(=O)N1O` (stereo not drawn), the AC50 result was “inactive”.

In the case of `Cc1cc(C)cc(C(=N)c2ccccc2Cc2cccc3ccccc23)c1`, the activity, negative = inhibition is -5.4% [at 2.29 µM].

`Cc1ccc(NC(=O)C2C3CCCC2C3c2ccccc2)cc1C` (stereo not drawn): the AC50 result is “inactive”.

Consider `CCCCSc1ccc2nc(-c3ccc(C#N)cc3)cn2c1`, for which the half-maximal activity concentration (AC50) was 2.82 µM (active).

Take `CN1CCC[C@@H](CC2c3ccccc3Sc3ccccc32)C1`: the AC50 entry is “inactive”.

Consider `O=C(OCC(=O)c1ccc([N+](=O)[O-])cc1)/C(=C\c1ccc(Cl)cc1)NC(=O)c1ccccc1`, for which the AC50 is 12.6 µM (active).

Take `CC(C)OP(=O)(OC(C)C)C(NC(=O)c1ccc(Br)cc1)c1ccccc1` (stereo not drawn): the AC50 result was “inactive”.

Regarding `Cc1cccc(C)c1OC1(c2ccccc2)OC(=O)c2ccccc21` (stereo not drawn), the AC50 was 20 µM (active).

With `CN(CCOc1ccc(C[C@H](Nc2ccccc2C(=O)c2ccccc2)C(=O)O)cc1)c1ccccn1`, the AC50 result is “inactive”.

For the compound `Cc1cnc(CNc2nc(-c3ccc4c(c3)OCO4)nc3ccccc23)cn1`, the AC50 was 2 µM (active).

For the compound `O=C(O)c1c2c(c(O)c3c1CN(C1CCCCC1)CO3)OCN(C1CCCCC1)C2`, the activity, negative = inhibition is 3.18% [at 11.4 µM].

Take `Cc1n[nH]c(=O)[nH]c1=O`: the activity, negative = inhibition was -6.49% [at 25.6 µM].

On to `CS(=O)(=O)N1CCC2(CCCN(C(=O)Nc3cccc(F)c3)C2)CC1`, for which the AC50 entry is “inactive”.

Consider `Cc1ccccc1Cn1cc(NC(=O)CSc2nc3c(c(C(F)(F)F)n2)CCc2ccccc2-3)cn1`, for which the AC50 is 7.08 µM (active).

In the case of `COc1ccc(CNc2ncncc2-c2ccc3c(c2)OCO3)c(OC)c1`, the AC50 is 0.501 µM (active).

Turning to `CO[C@H]1COC(=O)[C@H]2CCCN2C(=O)C/C=C\[C@@H](C)[C@H](OC)COC(=O)C/C=C\[C@@H]1C`, the activity, negative = inhibition is 1.68% [at 11.4 µM].

On to `O=C(OCC(=O)c1cccs1)c1cccc(C(=O)OCC(=O)c2cccs2)n1`, for which the AC50 is 15.8 µM (active).

With `Cc1cc2ccccc2n1CCNC(=O)C1CCCC1`, the concentration at half-maximal activity (AC50) is 1 µM (active).

On to `O=C(CCc1nc(-c2ccccc2)no1)NCCc1ccccc1`, for which the AC50 is 2.82 µM (active).

Consider `Br/C(=N\Nc1nn[nH]n1)c1ccncc1`, for which the activity, negative = inhibition was -5.24% [at 11.4 µM].

`FC(F)(F)c1nc(-c2ccncc2)ncc1-c1nnnn1-c1ccccc1`: the AC50 is 25.1 µM (active).

In the case of `Fc1ccccc1NC(=S)NCCc1ccccc1`, the AC50 was 5.62 µM (active).

Take `CS(=O)(=O)N1CCC2(CC1)CN(C(=O)Nc1ccccc1)C2`: the AC50 result is “inactive”.

Consider `O=C(c1cnccn1)N1CCC[C@@]2(CCN(Cc3nccs3)C2)C1`, for which the AC50 entry was “inactive”.
